EWS-Fli block: blocks EWS/Fli oncoprotein-driven transcription; A673 NR0B1-luciferase reporter, viability-normalised; 0.67% of 350,000 active; inhibition, % at 12.6 µM;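 active means mean inhibition of at least 50% after viability correction, with every replicate also passing that limit; inconclusive means mean reaches 50% but only one of two replicates passes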;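 further: firefly luciferase signal divided by Alamar Blue viability fluorescence both relative to DMSO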
LGR2 inh: inhibitors of bursicon-induced Drosophila LGR2 receptor cAMP signaling. HEK293 LGR2, CRE-luciferase, bursicon-stimulated, 4 h. inhibition, % at 9.99 µM. 0.35% of 380,000 active. AID 720647;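 active means drop in luminescence signal, shown as inhibition above about 50% in the replicate tests, limit read from the data, passing the limit was not always enough; inconclusive means probably only some replicates passing the limit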;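 further: agonist challenge used bursicon conditioned medium at about half maximal strength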
PAX8 inh HTS: lowers PAX8-driven luciferase in RMG-I cells. RMG-I TPO-luciferase reporter, SteadyGlo, 24 h. inhibition, % at 12.6 µM. 1.2% of 360,000 active. AID 652154;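 active means mean replicate inhibition at least 60% with every replicate also reaching 60%; inconclusive means only one of the two criteria is met; inactive means mean below 60% and not all replicates reaching 60%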;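 further: luciferase light reporting Pax8 driven TPO promoter activity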
PGC1a acetyl inh: modulators of PGC1a acetylation; U2OS PGC1a acetylation, AlphaScreen anti-acetyl-lysine; with virally co-expressed GCN5 acetyltransferase; 0.17% of 350,000 active; AID 651687; inhibition, % at 15.6 µM;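 active means every replicate shows inhibition of at least 40%; inconclusive means mean inhibition at least 40% but some replicate below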
TRPM1 prom inh: reduces MITF-dependent TRPM1 promoter luciferase signal; SK-MEL-5 TRPM1 promoter luciferase, 24 h; inhibition, % at 12.5 µM; 0.83% of 330,000 active; AID 488899;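 active means mean inhibition across replicates of 60% or more, whatever share of single replicates reaches that level; inconclusive means some that reach 60%, reason not given; inactive means mean inhibition across replicates below 60%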
LMP1 NFkB inh: inhibitors of Epstein-Barr LMP1-induced NF-kappaB reporter | inhibition, % at 12.5 µM | 0.69% of 350,000 active | AID 504558 | LMP1-induced NF-kappaB luciferase reporter cells, luminescence; in the data active means inhibition above about 41%; inconclusive means no clear call, values can overlap the other calls
A number is an active result; 0 = inactive; ? = inconclusive; - = no result given; ! = not active in a repeat. In the library only some 2.2% were active in any assay of this set; here they are far more common.

SMILES	EWS-Fli block	LGR2 inh	PAX8 inh HTS	PGC1a acetyl inh	TRPM1 prom inh	LMP1 NFkB inh
CC(C)COCc1ccc(O)c2ncccc12	0	0	72	0	63	0
CCOC(=O)C1=CN(Cc2cccc(F)c2)S(=O)(=O)N(CC)C1c1cccc(OC)c1 (configuration not stated)	0	0	0	0	0	0
COCCNC(=O)C[C@@H]1C[C@H]2c3cc(NC(=O)Nc4ccc(C(F)(F)F)cc4)ccc3O[C@H]2[C@H](CO)O1	0	0	91	0	-	-
C[C@@H]1CN([C@@H](C)CO)C(=O)c2cccc(NC(=O)C3CCOCC3)c2O[C@H]1CN(C)C(=O)Nc1ccc(C(F)(F)F)cc1	0	0	0	0	-	-
CC1CCN(C(=O)c2nc[nH]c2C(=O)O[C@H](C)c2ccccc2)CC1	0	0	0	-	0	0
C[C@@H]1CCCCO[C@H](CN(C)C(=O)Nc2ccc(F)cc2)[C@H](C)CN([C@H](C)CO)C(=O)c2cc(N(C)C)ccc2O1	0	0	0	0	-	-
COc1ccc(NC(=O)N(C)C[C@H]2Oc3ccc(NC(=O)CCCCCC(=O)Nc4ccccc4N)cc3CC(=O)N([C@H](C)CO)C[C@@H]2C)cc1	0	0	0	0	-	-
O=C(N/N=C/c1ccccn1)c1cc([N+](=O)[O-])cc([N+](=O)[O-])c1	0	0	0	0	67.4	0
COc1ccccc1NC(=O)N1CC(=O)N2[C@H](CO)[C@H](c3ccc(C#CC4CC4)cc3)[C@@H]2C1	0	0	0	0	-	-
CCCNC(=O)C[C@@H]1CC[C@@H]2[C@H](COc3ccc(NC(=O)c4cc(C)on4)cc3C(=O)N2C)O1	0	0	0	0	-	-
C[C@@H]1CCCCO[C@H](CN(C)C(=O)Nc2ccc(C(F)(F)F)cc2)[C@@H](C)CN([C@H](C)CO)C(=O)c2cc(NC(=O)Nc3ccc(F)cc3)ccc2O1	0	0	0	0	-	-
CCCNC(=O)[C@@H]1[C@@H](CO)[C@@H]2Cn3c(ccc(-c4cncnc4)c3=O)[C@H]1N2C(=O)Nc1ccccc1	0	0	-	-	-	-
O=C(C1CC1)N1CC(=O)N2[C@H](C1)[C@H](c1ccc(C#Cc3cccc(F)c3)cc1)[C@@H]2CO	0	0	68.6	0	-	-
Cc1ccc2nc3sc(C(=O)N4CCOCC4)c(N)c3cc2c1	-	-	82	-	69	64
C=CC[n+]1ccc(/C=C2\C=Cc3cc(C)ccc3N2CC)c2ccccc21	-	-	-	-	84	56
COc1ccc(NC(=O)Nc2cccc3c2O[C@H](CN(C)S(=O)(=O)c2ccc(F)cc2)[C@@H](C)CN([C@@H](C)CO)C3=O)cc1	0	0	0	0	-	-
Cc1cc(S(=O)(=O)NC(C)C)ccc1OCC(=O)Nc1ccc2c(c1)OCCO2	0	0	0	110	0	0
O=C(NC1CCCCC1)C(c1ccc(F)cc1)N(CCc1ccccc1)C(=O)CN1C(=O)c2ccccc2S1(=O)=O (configuration not stated)	0	-	0	0	64	0
C[C@H](NC(=O)C[C@@H]1C[C@@H]2c3cc(NC(=O)NC4CCCC4)ccc3O[C@@H]2[C@H](CO)O1)c1ccccc1	0	0	0	0	-	-
COC(=O)c1cccc(NC(=O)Nc2ccc(Cl)cc2)c1	75.3	0	0	0	0	0
CCCNC(=O)[C@H]1[C@H](CO)[C@H]2Cn3c(ccc(-c4ccc(OC)cc4)c3=O)[C@H]2N1CC	0	0	-	0	-	-
O=C1C2C3C=CC(C4CC34)C2C(=O)N1/N=C/c1ccc([N+](=O)[O-])o1 (configuration not stated)	0	0	0	0	74.6	0
COc1ccc(COc2cc(-c3cccc(OC)c3)nc3ccc(NC(=O)c4ccccc4)cc23)cc1	58	0	0	0	0	0
CCCNC(=O)N1[C@H](CN(C)C(C)=O)[C@@H](c2ccc(C3=CCCC3)cc2)[C@@H]1CO	0	0	0	0	-	-
CCS(=O)(=O)c1nnnn1-c1ccccc1S(C)(=O)=O	0	0	-	0	0	51
SMILES	EWS-Fli block	LGR2 inh	PAX8 inh HTS	PGC1a acetyl inh	TRPM1 prom inh	LMP1 NFkB inh
CCS(=O)(=O)N1CC(=O)N2[C@H](CO)[C@@H](c3ccc(-c4ccccc4F)cc3)[C@@H]2C1	0	0	0	0	-	-
CN(C)C(=O)[C@H]1[C@H](CO)[C@H]2Cn3c(ccc(C4=CCCCC4)c3=O)[C@@H]1N2Cc1ccccc1F	0	0	0	0	-	-
O=C(NCc1ccco1)/C(=C/c1ccc(C(F)(F)F)cc1)c1nc2ccccc2[nH]1	-	0	0	-	0	0
Cn1nnnc1Sc1ncnc2scc(-c3ccc([N+](=O)[O-])cc3)c12	0	91.0	108.1	0	98.4	74.0
Cc1cccc(/C(N)=N/OC(=O)c2ccc3c(c2)OCO3)c1	-	54	0	0	0	0
C=CCN(c1ccc(C(=O)Nc2ccc3c(c2)n(C)c(=O)n3C)cc1)S(C)(=O)=O	0	0	0	0	0	80
CC(=O)OCC1OC(n2cc(F)c(=O)[nH]c2=O)C(OC(C)=O)C1OC(C)=O (configuration not stated)	0	0	0	0	0	0
CCCN(CC(=O)Nc1ccccc1C)C(=O)CCl	0	0	60.8	0	63.4	71.6
O=C(c1ccncc1)N1CCN(c2cc(-c3ccccc3)nc3cc(-c4cccc(Cl)c4)nn23)CC1	0	0	68	0	-	0
NC(=O)c1ccsc1NC(=O)c1ccc2c(c1)CCCC2	0	62.6	0	0	0	0
COc1ccccc1OC(C)C(=O)Nc1nc(-c2ccc(S(=O)(=O)N3CCOCC3)cc2)cs1 (configuration not stated)	-	-	-	0	0	0
CCn1ncc(CN2CCC(C(=O)Nc3cccc(-c4cccc(F)c4)c3)CC2)c1C	-	0	0	-	0	0
COc1ccc(C(=O)O/N=C(\N)c2ccc(OC)c(OC)c2)c(OC)c1	-	-	-	0	0	0
C[C@@H]1CN([C@H](C)CO)C(=O)Cc2cc(NS(=O)(=O)c3ccc(F)cc3)ccc2O[C@H]1CN(C)Cc1ccc(Cl)c(Cl)c1	0	0	0	0	-	-
O=C1/C(=C/c2ccc(F)cc2)SC(=S)N1CC(=O)N1CCCCC1c1cccnc1 (configuration not stated)	0	0	70	0	0	0
CN(C)c1ccc(C=c2c3cc(O)ccc3n3c2cc(-c2ccccc2)[n+]3C)cc1	0	0	73	-	90	0
COc1ccc(NC(=O)Nc2ccc3c(c2)CC(=O)N([C@H](C)CO)C[C@@H](C)[C@H](CN(C)S(=O)(=O)c2cn(C)cn2)O3)cc1	0	0	0	0	-	-
CC(=O)c1ccc(N=Nc2ccc(N)cc2)cc1	0	64	0	0	0	0
C[C@@H]1CN([C@H](C)CO)C(=O)c2cc(NS(=O)(=O)c3ccccc3)ccc2O[C@H]1CN(C)S(=O)(=O)c1ccccc1	0	0	0	0	-	-
COc1cc(/C=N/NC(=Nc2ccc(C)cc2)c2nc3ccccc3s2)ccc1O	-	-	-	0	69	0
Cc1noc(C)c1S(=O)(=O)Nc1ccc2c(c1)CC(=O)N([C@@H](C)CO)C[C@H](C)[C@@H](CN(C)Cc1ccc(Oc3ccccc3)cc1)O2	0	0	0	0	-	-
Cc1cccc(C(=O)n2c(=S)nc3cc(C)ccn32)c1	0	80	0	0	0	0
COc1ccc(CNC(=O)C[C@@H]2C[C@@H]3c4cc(NC(=O)C5CCC5)ccc4O[C@@H]3[C@H](CO)O2)cc1	0	0	0	0	-	-
CC1(C)Cc2c(c(N3CCOCC3)nc3sc4c(NCCN)ncnc4c23)CO1	0	0	0	0	69.5	0
Cc1ccc(S(=O)(=O)Nc2ccc3c(c2)C(=O)N([C@H](C)CO)C[C@H](C)[C@@H](CN(C)S(=O)(=O)c2ccc(F)cc2)OCCCC[C@H](C)O3)cc1	0	0	86	0	-	-
CNC(=O)C[C@H]1C(=O)N(c2ccc(OC)cc2)C[C@@H]1C	0	0	0	0	-	0
CC(=C/c1ccccc1)/C=N/n1c(-c2ccncc2)n[nH]c1=S	0	0	0	0	0	56.5
